# Data published in PubChem BioAssay (NCATS).
# Where “and” joins values, the source holds several entries; their conditions need not be identical. Equal values may be shown once. Records with an inconclusive call do not appear. Calls of active or inactive are those of the source. Unless noted, the call rests on the fitted dose curve; in most records, active means well fitted curve in the direction sought with a large enough effect; inconclusive means small, poorly fitted or top-dose-only effect, or another doubt; inactive means no such curve, though single readings can be large; an effect the other way counts as inactive or inconclusive.
# Experiments:
# [1] = AP1 Signaling Pathway (AID 357; active means well fitted curve in either direction with a large enough effect, not every such curve was filed as active;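 further: ME-180 reporter cells stimulated with EGF at its EC50 level; on the % scale 0 is the no-effect control and ±100 the full control effect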); settings: ME-180 AP-1-bla reporter, EGF-induced, beta-lactamase ratio, 5 h; at 7.69 µM (top of the series) unless noted
# Summary of the method: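 Beta-lactamase reporter under AP-1 response element, ME-180 background. Stimulus: EC50 EGF. Compound exposure 5 h, 37 °C. Detection: CCF4, 2.5 h RT, 460/530 nm. Values: AC50 from titration.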
# [2] = target: Cytochrome P450 1A2 (Homo sapiens) (UniProt P05177); assay: p450-cyp1a2 (AID 410; calls by dose curve; further: potency means the concentration at half of the fitted maximal effect;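 on activity change, negative = inhibition: -100% = full effect of reference inhibitor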)
# Chain of Cytochrome P450 1A2 (Homo sapiens) (P05177 whole entry, looked up): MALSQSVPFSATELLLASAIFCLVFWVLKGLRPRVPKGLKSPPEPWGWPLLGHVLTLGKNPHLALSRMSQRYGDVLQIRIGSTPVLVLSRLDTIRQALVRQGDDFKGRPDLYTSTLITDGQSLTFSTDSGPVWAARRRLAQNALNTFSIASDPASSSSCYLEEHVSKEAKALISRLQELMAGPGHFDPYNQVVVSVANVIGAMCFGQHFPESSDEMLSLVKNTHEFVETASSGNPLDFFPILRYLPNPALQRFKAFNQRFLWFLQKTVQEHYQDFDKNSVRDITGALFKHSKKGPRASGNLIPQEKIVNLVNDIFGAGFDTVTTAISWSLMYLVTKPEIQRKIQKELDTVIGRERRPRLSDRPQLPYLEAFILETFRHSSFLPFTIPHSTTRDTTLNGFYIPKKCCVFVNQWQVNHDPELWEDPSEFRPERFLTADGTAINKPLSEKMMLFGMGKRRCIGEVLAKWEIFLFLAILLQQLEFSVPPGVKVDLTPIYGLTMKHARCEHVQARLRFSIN
# Summary of the method: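 Read-out is luminescence from luciferin produced by CYP1A2 demethylation of Luciferin-ME (100uM, at Km). Detection reagent stopped the 60 min NADPH-dependent reaction; signals were normalized to 57 uM furafylline.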
# [3] = NFAT Signaling Pathway (AID 444; active means well fitted curve in either direction with a large enough effect, not every such curve was filed as active;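 further: carbachol stimulus at about its EC50 of 1 µM final; on the % scale 0 is the no-effect control and ±100 the full control effect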); settings: Jurkat NFAT-bla M1, carbachol, beta-lactamase ratio, 5 h; at 7.69 µM (top of the series) unless noted
# Summary of the method: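 Jurkat cells with NFAT-driven β-lactamase reporter and co-expressed M1 receptor, stimulated with carbachol (final 1 uM, ~EC50), compound titration, 5 h at 37 °C. CCF4 loaded 1 h at RT; 460/530 nm ratio gave %activity and AC50.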
# [4] = Stat Signaling Pathway (AID 446; active means well fitted curve in either direction with a large enough effect, not every such curve was filed as active;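 further: ME-180 cervical cancer cells given 40 pM IL-6 alongside compound; SIE-controlled beta-lactamase reporter measured as 460/530 nm FRET emission ratio; on the % scale 0 is the no-effect control and ±100 the full control effect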); settings: ME-180 (cervical carcinoma) SIE beta-lactamase reporter, IL-6 stimulated, 5 h; at 7.69 µM (top of the series) unless noted
# Summary of the method: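 Emission at 460 and 530 nm (excitation 405 nm) reports SIE-controlled beta-lactamase in ME-180 cells. Cells received compound with 40 pM IL-6 for 5 hrs at 37 C; data scaled between 300 pM IL-6 and 125 nM JAK-inhibitor controls.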
# [5] = target: Glucocorticoid receptor (Homo sapiens) (UniProt P04150); assay: GR-GFP Redistribution (AID 450;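 active means compounds whose dose series gives a full or clear partial fitted curve of increased nuclear translocation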; further: potency means the concentration at half of the fitted maximal effect); settings: U2OS GR-GFP nuclear translocation, laser cytometry, 2 h
# Chain of Glucocorticoid receptor (Homo sapiens) (P04150 whole entry, looked up, the tested form may be a part): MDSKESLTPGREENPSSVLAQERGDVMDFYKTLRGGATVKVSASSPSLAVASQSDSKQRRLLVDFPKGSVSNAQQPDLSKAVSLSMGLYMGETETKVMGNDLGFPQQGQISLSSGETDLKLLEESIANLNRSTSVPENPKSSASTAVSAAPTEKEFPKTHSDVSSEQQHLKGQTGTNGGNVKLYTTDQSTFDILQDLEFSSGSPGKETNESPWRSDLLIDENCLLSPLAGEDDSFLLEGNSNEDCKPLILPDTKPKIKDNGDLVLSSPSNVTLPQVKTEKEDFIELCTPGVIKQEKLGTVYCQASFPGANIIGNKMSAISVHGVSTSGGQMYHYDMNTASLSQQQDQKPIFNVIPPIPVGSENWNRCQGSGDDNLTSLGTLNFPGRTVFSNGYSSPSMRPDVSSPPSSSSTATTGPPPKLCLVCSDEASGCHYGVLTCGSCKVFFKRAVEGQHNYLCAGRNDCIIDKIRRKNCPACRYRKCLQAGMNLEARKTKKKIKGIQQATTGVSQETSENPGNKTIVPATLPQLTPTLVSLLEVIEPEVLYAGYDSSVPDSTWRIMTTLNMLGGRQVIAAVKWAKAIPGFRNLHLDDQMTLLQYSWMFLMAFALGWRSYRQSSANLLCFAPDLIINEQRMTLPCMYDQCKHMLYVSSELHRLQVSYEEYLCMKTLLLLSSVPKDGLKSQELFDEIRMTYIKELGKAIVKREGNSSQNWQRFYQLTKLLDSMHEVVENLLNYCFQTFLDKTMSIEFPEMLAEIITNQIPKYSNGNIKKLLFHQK
# [6] = target: Glucocorticoid receptor (Homo sapiens) (UniProt P04150); assay: GR-EFC Redistribution (AID 451; calls by dose curve; further: potency means the concentration at half of the fitted maximal effect); settings: CHO-K1 GR-EFC translocation, beta-gal luminescence, 2 h
# Summary of the method: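 CHO-K1 cells expressing nuclear EA and GR-ED fragments of b-gal; compounds titrated up to 46 uM final, 2 h at 37 C. GR nuclear translocation read as complemented b-gal luminescence after 1 h RT detection.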
# [7] = target: Mitogen-activated protein kinase 10 (Mus musculus) (UniProt Q61831); assay: JNK3 AlphaScreen Assay (AID 530; active means well fitted curve in either direction with a large enough effect, not every such curve was filed as active;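 further: kinase came from lysate of stimulated human HepG2 cells; signal reports phosphorylation of biotinylated GST-cJun 1-79 at Ser73 with 10 µM ATP; on the % scale 0 is the no-effect control and ±100 the full control effect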)
# Summary of the method: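 HepG2 lysate (IL-1b/TNFa pre-activated) + biotin-GST-cJun 1-79 + anti-pSer73 cJun; cpd titration, 15 min RT; ATP 10 uM start; Tris pH 7.6, MgCl2, DTT, vanadate; beads in EDTA buffer; AlphaScreen.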
# [8] = target: 3',5'-cyclic-AMP phosphodiesterase 4B (Homo sapiens) (UniProt Q07343); assay: qHTS Assay for Inhibitors of PDE-IV (AID 607; active means well fitted activation curve with a large enough effect in the main read-out, with a control signal flat, not every such curve was filed as active; further: % of control where 0% means no effect)
# Chain of 3',5'-cyclic-AMP phosphodiesterase 4B (Homo sapiens) (Q07343 whole entry, looked up): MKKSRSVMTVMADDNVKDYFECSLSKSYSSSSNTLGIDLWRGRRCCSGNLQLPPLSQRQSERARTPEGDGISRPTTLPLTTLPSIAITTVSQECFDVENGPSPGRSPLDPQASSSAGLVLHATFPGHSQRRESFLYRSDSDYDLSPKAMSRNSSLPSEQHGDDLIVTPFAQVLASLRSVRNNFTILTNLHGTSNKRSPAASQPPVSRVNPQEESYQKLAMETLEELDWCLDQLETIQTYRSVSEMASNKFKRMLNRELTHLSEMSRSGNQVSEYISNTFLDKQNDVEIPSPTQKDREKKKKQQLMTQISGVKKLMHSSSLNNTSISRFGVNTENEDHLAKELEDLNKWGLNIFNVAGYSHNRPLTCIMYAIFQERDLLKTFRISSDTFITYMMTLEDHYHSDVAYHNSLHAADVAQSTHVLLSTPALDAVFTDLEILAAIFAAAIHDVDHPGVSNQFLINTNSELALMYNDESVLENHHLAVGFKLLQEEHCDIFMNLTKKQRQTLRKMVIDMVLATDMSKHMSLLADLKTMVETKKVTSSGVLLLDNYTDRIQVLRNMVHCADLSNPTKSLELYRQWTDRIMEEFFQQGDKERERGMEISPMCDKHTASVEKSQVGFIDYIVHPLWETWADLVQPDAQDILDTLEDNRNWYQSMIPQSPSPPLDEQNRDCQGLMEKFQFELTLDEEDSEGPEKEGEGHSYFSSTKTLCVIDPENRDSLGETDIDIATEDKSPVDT
# Summary of the method: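 The readout is membrane depolarisation from a cAMP-sensing CNG channel, detected with a potential dye at ex 535/em 590. Cells were HEK293-derived (endogenous PDE-IV) at 1000 cells/well, titrated up to 22.9 uM final.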
# [9] = target: Cytochrome P450 3A4 (Homo sapiens) (UniProt P08684); assay: qHTS Assay for Activators of Cytochrome P450 3A4 (AID 885); further: nearly all actives have a fitted effect of over 65% in size
# Chain of Cytochrome P450 3A4 (Homo sapiens) (P08684 whole entry, looked up): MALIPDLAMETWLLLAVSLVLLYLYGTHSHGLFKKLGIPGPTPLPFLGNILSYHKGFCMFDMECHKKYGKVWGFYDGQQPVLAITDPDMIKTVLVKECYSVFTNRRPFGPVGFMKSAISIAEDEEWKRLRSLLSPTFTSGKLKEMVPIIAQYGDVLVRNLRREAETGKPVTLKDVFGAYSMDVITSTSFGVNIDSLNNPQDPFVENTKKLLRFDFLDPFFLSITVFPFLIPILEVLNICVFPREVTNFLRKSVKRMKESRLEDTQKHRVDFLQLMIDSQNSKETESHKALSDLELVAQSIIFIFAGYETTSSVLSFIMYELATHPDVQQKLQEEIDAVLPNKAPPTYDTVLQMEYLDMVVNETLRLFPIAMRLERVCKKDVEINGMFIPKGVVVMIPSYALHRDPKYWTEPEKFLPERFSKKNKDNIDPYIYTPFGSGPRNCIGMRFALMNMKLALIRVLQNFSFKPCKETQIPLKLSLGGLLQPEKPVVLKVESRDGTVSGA
# Summary of the method: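 Activators are scored by enhanced luminescence from CYP3A4 conversion of luciferin-PPXE (25uM, equal to KM) to luciferin, after 60 min at RT with an NADPH-regenerating system.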
# [10] = qHTS Assay for Lipid Storage Modulators (AID 1519; calls by dose curve); settings: Drosophila S3 cells, BODIPY lipid droplet/cell ratio, laser cytometry, cells loaded with oleic acid; for activity change, negative = inhibition: at 25.7 µM (top of the series)
# Summary of the method: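 Cells seeded at 5,000 per well were treated with compounds over a concentration series and loaded with oleic acid (400 uM, as added). Lipid droplet fluorescence (488 nm excitation, 500-530 nm channel) was read by laser-scanning cytometry and normalized to 20 uM Triacsin C.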
# [11] = target: Ubiquitin carboxyl-terminal hydrolase 1 (Homo sapiens) (UniProt O94782); assay: Inhibitors of USP1/UAF1: Pilot qHTS (AID 504865);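 further: rhodamine fluorescence freed from ubiquitin-rhodamine substrate followed over time; top concentration of the series differs between compounds; on the % scale 0 is the no-effect control and ±100 the full control effect; nearly all actives have a fitted effect of over 35% in size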
# Chain of Ubiquitin carboxyl-terminal hydrolase 1 (Homo sapiens) (O94782 whole entry, looked up): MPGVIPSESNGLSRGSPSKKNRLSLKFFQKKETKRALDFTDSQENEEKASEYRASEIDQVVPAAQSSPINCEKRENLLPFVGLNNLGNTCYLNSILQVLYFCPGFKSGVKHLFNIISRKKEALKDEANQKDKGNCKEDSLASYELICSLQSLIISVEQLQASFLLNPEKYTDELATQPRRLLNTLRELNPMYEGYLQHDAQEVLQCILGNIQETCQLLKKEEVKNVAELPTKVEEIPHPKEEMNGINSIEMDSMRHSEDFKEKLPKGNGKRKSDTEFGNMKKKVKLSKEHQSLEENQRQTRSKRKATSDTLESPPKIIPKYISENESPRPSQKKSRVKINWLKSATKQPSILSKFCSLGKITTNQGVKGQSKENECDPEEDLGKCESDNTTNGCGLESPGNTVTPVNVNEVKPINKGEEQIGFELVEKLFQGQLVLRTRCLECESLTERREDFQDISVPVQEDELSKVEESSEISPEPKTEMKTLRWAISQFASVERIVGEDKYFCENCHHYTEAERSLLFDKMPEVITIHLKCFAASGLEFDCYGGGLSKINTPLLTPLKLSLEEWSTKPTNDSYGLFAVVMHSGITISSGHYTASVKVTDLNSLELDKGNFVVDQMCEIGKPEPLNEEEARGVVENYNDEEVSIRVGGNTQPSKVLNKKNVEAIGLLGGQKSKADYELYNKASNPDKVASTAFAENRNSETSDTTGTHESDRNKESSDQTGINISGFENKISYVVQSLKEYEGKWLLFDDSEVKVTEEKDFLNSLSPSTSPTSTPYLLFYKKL
# Summary of the method: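 USP1/UAF1 complex at 1 nM preincubated 15 min at room temperature with compound, then Ub-Rho substrate added at 150 nM final. Fluorescence (480/540 nm) read kinetically in 50 mM HEPES pH 7.8, 0.5 mM EDTA, 1 mM TCEP, 0.1 mg/ml BSA, 0.01% Tween-20.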
# [12] = target: Luciferin 4-monooxygenase (Photinus pyralis) (UniProt P08659); assay: Biochemical firefly luciferase enzyme assay for NPC (AID 624030);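 further: purified P. pyralis luciferase at 10 nM with luciferin and ATP substrate; 0% = DMSO and -100% = full luciferase inhibition by PTC124 control; nearly all actives have a fitted effect of over 70% in size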
# Chain of Luciferin 4-monooxygenase (Photinus pyralis) (P08659 whole entry, looked up): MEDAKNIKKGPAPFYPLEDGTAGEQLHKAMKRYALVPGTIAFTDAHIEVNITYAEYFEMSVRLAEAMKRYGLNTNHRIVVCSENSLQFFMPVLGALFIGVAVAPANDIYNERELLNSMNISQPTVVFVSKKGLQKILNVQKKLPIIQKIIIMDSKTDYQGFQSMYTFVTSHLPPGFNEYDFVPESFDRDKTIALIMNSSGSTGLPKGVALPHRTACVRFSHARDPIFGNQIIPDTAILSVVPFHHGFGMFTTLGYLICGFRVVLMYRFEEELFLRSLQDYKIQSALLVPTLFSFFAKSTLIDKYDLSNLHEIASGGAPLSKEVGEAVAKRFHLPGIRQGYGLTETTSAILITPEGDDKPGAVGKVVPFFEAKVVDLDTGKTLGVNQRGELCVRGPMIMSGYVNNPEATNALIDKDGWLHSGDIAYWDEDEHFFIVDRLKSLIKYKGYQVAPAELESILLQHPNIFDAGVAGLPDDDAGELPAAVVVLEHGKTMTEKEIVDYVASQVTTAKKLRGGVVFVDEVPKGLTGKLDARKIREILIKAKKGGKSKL
# Summary of the method: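 Purified P. pyralis luciferase at 10 nM in 50 mM Tris Acetate (final), luminescence read within 5 minutes of enzyme addition to compounds. Activity normalised to PTC124 versus DMSO; concentration-response curves classed by r2, magnitude and activity.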
# [13] = qHTS profiling for inhibitors of Plasmodium falciparum proliferation (AID 504749);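 further: 0% = DMSO vehicle and full inhibition = artemisinin control; nearly all actives have a fitted effect of over 60% in size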; settings: P. falciparum in erythrocytes, SYBR Green DNA, 72 h
# Summary of the method: (§1)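 SYBR Green fluorescence (ex 485 nm, em 535 nm) reports parasite DNA after 72 h compound exposure of infected red cells at 0.3% parasitemia, 2.5% hematocrit; signal normalized to 0.29 uM artemisinin and vehicle wells.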
# CP238 = assay: as above; settings: P. falciparum in erythrocytes, SYBR Green DNA, 72 h; series mostly up to 12.8 µM
# Summary of the method: as §1
# CP262 = assay: as above; settings: P. falciparum in erythrocytes, SYBR Green DNA, 72 h; series mostly up to 12.8 µM
# Summary of the method: as §1
# CP325 = assay: as above; settings: P. falciparum in erythrocytes, SYBR Green DNA, 72 h; series mostly up to 12.8 µM
# Summary of the method: as §1
# ECU = assay: as above; settings: P. falciparum in erythrocytes, SYBR Green DNA, 72 h; series mostly up to 12.8 µM
# Summary of the method: as §1
# FAB9 = assay: as above; settings: P. falciparum in erythrocytes, SYBR Green DNA, 72 h; series mostly up to 12.8 µM
# Summary of the method: as §1
# HB3 = assay: as above; settings: P. falciparum in erythrocytes, SYBR Green DNA, 72 h; series mostly up to 12.8 µM
# Summary of the method: as §1
# JCK = assay: as above; settings: P. falciparum in erythrocytes, SYBR Green DNA, 72 h; series mostly up to 12.8 µM
# Summary of the method: as §1
# [14] = measured here: cell count channel max response
# [15] = measured here: lipid channel max response
structure (smiles),measurement,setting,value
COc1c2ccoc2nc2c(OC)c(OC[C@H](O)C(C)(C)O)ccc12,"activity change, negative = inhibition",[1],1.86% [at 17.2 µM] (inactive)
same,Potency,[2],10 µM (active) and 25.1 µM (active)
same,"activity change, negative = inhibition",[3],15.7% [at 17.2 µM] (inactive)
same,"activity, negative = inhibition",[4],-10.7% [at 17.2 µM] (inactive)
same,Potency,[5],> 20.6 µM (inactive) and > 46 µM (inactive)
same,Potency,[6],> 20.6 µM (inactive) and > 46 µM (inactive)
same,Potency,[7],inactive
same,Potency,[8],inactive
same,Potency,[9],inactive
same,"activity change, negative = inhibition",[10],-1.84% (inactive)
same,max response,[10]; [14],-8.76%
same,max response,[10]; [15],-11%
same,Potency,[11],inactive
CN[C@@H](CC(C)C)C(=O)N[C@@H]1C(=O)N[C@H](CC(N)=O)C(=O)N[C@@H]2C(=O)N[C@H]3C(=O)N[C@H](C(=O)N[C@H](C(=O)O)c4cc(O)cc(O)c4-c4cc3ccc4O)[C@H](O)c3ccc(c(Cl)c3)Oc3cc2cc(c3O[C@H]2O[C@@H](CO)[C@@H](O)[C@@H](O)[C@@H]2O[C@@H]2C[C@](C)(N)[C@H](O)[C@H](C)O2)Oc2ccc(cc2Cl)[C@@H]1O,"activity change, negative = inhibition",[1],4.27% [at 17.2 µM] (inactive)
same,"activity change, negative = inhibition",[3],-5.38% [at 17.2 µM] (inactive)
same,"activity, negative = inhibition",[4],7.22% [at 17.2 µM] (inactive)
same,Potency,[5],> 20.6 µM (inactive)
same,Potency,[6],> 20.6 µM (inactive)
same,Potency,[8],inactive
same,"activity change, negative = inhibition",[10],-2.11% (inactive)
same,max response,[10]; [14],5.45%
same,max response,[10]; [15],3.37%
same,outcome,[12],inactive
same,"activity, negative = inhibition","[13]; at 28.7 µM (top of the series), parasite line A",3.64% (inactive)
same,"activity, negative = inhibition","[13]; at 28.7 µM (top of the series), parasite line B",4.98% (inactive)
same,Potency,CP238,inactive
same,Potency,CP262,inactive
same,Potency,CP325,inactive
same,Potency,ECU,inactive
same,Potency,FAB9,inactive
same,Potency,HB3,inactive
same,Potency,JCK,inactive
CN(C)CCOC(c1ccccc1)c1ccccc1 (tested in a mixture with another compound),"activity change, negative = inhibition",[1],27.4% [at 17.2 µM] (inactive) and 19.6% [at 17.2 µM] (inactive)
same,"activity change, negative = inhibition",[3],-93.6% [at 17.2 µM] (active)
same,"activity, negative = inhibition",[4],7.8% [at 17.2 µM] (inactive) and 0.334% [at 17.2 µM] (inactive)
same,Potency,[7],inactive
same,Potency,[8],inactive
same,"activity change, negative = inhibition",[10],-3.15% (inactive)
same,max response,[10]; [14],-0.682%
same,max response,[10]; [15],-4.36%
CN[C@@H]1[C@H](O[C@@H]2O[C@H](CO)[C@@H](N)[C@H](O)[C@@H]2O)O[C@H]2C[C@@H](N)[C@@H](O[C@H]3[C@@H](O)[C@H](O)[C@H](N)C[C@@H]3N)O[C@H]2[C@H]1O,"activity change, negative = inhibition",[1],3.97% [at 17.2 µM] (inactive)
same,Potency,[2],inactive
same,"activity change, negative = inhibition",[3],-18% [at 17.2 µM] (inactive)
same,"activity, negative = inhibition",[4],-2.35% [at 17.2 µM] (inactive)
same,Potency,[5],> 20.6 µM (inactive)
same,Potency,[6],> 20.6 µM (inactive)
same,Potency,[7],inactive
same,Potency,[8],inactive
same,"activity change, negative = inhibition",[10],-1.23% (inactive)
same,max response,[10]; [14],-10.4%
same,max response,[10]; [15],-11.9%
same,Potency,[11],inactive
same,outcome,[12],inactive
same,"activity, negative = inhibition","[13]; at 12.8 µM (top of the series), parasite line A",-1.02% (inactive)
same,"activity, negative = inhibition","[13]; at 12.8 µM (top of the series), parasite line B",-5.91% (inactive)
same,Potency,CP238,inactive
same,Potency,CP262,inactive
same,Potency,CP325,inactive
same,Potency,ECU,inactive
same,Potency,FAB9,inactive
same,Potency,HB3,inactive
same,Potency,JCK,inactive
